Assay outcomes (PubChem)
A selection: hits, their analogues and other compounds. The true share with any hit is near 3.6%.
BoNT A protease – blocks Botulinum neurotoxin A light chain protease. multiplex microsphere protease substrate cleavage, flow cytometry. inhibition, % at 10 µM. actives 0.17% (n = 360,000)
Anthrax LF prot – blocks Bacillus anthracis lethal factor protease. inhibition, % at 10 µM. actives 0.12% (n = 360,000). multiplex microsphere protease cleavage assay, LF. AID 588501. P15917
MazEF act – activators of E. coli MazEF toxin-antitoxin RNase. FAM/BHQ RNA-DNA oligo cleavage fluorescence, 5 h. actives 0.32% (n = 350,000). activation, % at 20 µM. P0AE70; in the data active means activation above about 50%
Target sequence (P0AE70 whole entry, looked up): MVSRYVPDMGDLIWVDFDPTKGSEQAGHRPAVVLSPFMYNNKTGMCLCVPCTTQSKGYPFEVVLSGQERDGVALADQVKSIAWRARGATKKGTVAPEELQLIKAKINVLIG
Bead autofluor – counter-screen for toxin protease inhibitors: compound fluorescence | compound autofluorescence counterscreen, microsphere flow cytometry; stronger effect = higher value | actives 3.1% (n = 360,000) | AID 624483 | fluorescence intensity (test concentration not listed); in the data active means fluorescence intensity above about 16000; inconclusive means no clear call, values can overlap the other calls
BoNT F protease – BoNT F light chain protease inhibition; Multiplex microsphere protease cleavage assay, flow cytometry; inhibition, % at 10 µM; actives 0.22% (n = 360,000); AID 588497; in the data active means inhibition above about 35%, passing the limit was not always enough; inconclusive means no clear call, values can overlap the other calls
Large screens that a line does not name were inactive. Unless noted, no stated cut-off is given here; in the data, active means inhibition above about 30%; inconclusive means no clear call, values can overlap the other calls; inactive means below that.

Cn1c(=O)[nH]c(=O)c2c1nc(OC(=O)c1ccccc1)n2CC(O)COc1ccc(F)cc1 (centres undefined)	Bead autofluor 16708
Cc1nc(NC(=O)CSc2nnc(Cn3nnc4ccccc43)n2C)sc1C	none
Cc1ccc(NC(=O)N(C2=NCC(C)S2)c2ccccc2)cc1 (centres undefined)	BoNT A protease inconclusive, Bead autofluor 19772
O=S(=O)(Nc1ccccc1)C1CCCCC1	none
CCCc1nc2nc(C)c(NS(=O)(=O)c3ccc(C)c(C)c3)c(=O)n2[nH]1	none
CCCCOC(=O)c1ccc(-c2ccc(/C=N/NC(=S)NCC)o2)cc1	BoNT A protease inconclusive, Bead autofluor 16266
COc1ccc(C2N(c3ccccc3)C(=O)C2(F)F)cc1OC (centres undefined)	none
CC(C)C[C@H]1CN(CCCC[C@H]2CNC(=O)C(=O)N2CC2CCCCC2)C(=O)C(=O)N1CC1CCCCC1	none (no result: MazEF act)
Cc1ccc(S(=O)(=O)N(Cc2cccnc2)Cc2cc3ccccc3[nH]c2=O)cc1	none
O=C(CN1C(=O)c2cccnc2C1=O)c1ccccc1	Bead autofluor 20963
COc1ccc(S(=O)(=O)Nc2ccccc2C(=O)N2CCOCC2)cc1Cl	Bead autofluor 17400
CCC(NC(=O)NCc1ccc2c(c1)OCO2)(C(F)(F)F)C(F)(F)F	BoNT A protease inconclusive, Bead autofluor 16887
Cc1ccc(S(=O)(=O)NC2(C(F)(F)F)C(=O)Nc3c2c(=O)n(C)c(=O)n3C)cc1 (centres undefined)	none
CC(C)C(=O)Nc1ccnc(-c2cccnc2)n1	Bead autofluor 22732
CC(=O)c1ccc(S(=O)(=O)NCC(=O)Nc2nc3ccccc3[nH]2)cc1	none
CC1C(=O)N2CCCc3cc(NC(=O)C(=O)NCc4ccccn4)cc1c32 (centres undefined)	none (no result: BoNT A protease, Anthrax LF prot, Bead autofluor, BoNT F protease)
Cc1ccc(NC(=O)Cc2nnc(SCC(=O)NC3CCCC3)n2C)cc1	none
Cc1ccc(-c2nn(C)c(=O)c3ccccc23)cc1S(=O)(=O)N1CCOCC1	Bead autofluor 25828
CCCNCCC(c1ccco1)c1ccccc1OC (centres undefined)	Bead autofluor 16663
CCC(/C=C1\Sc2ccc(OC)cc2N1CC)=C\c1sc2ccc(OC)cc2[n+]1CCCS(=O)(=O)[O-]	BoNT A protease 100.5, Anthrax LF prot 48.0
CC(C)(C)c1ccc(-c2csc(NNC3=NCCCCC3)n2)cc1	BoNT A protease inconclusive, Bead autofluor 20221
COc1ccc(-c2cn[nH]c2N)cc1	none
Cc1ccc(S(=O)(=O)NCc2cccnc2)cc1C	none
Cc1ccccc1OCCCCCNCCO	none
CC(C)(C)c1ccccc1OCCCCCNCCO	Bead autofluor 18177
CCOc1cc(C=O)ccc1OCCCN1C(=O)NC(C)(C)C1=O	Bead autofluor 22259
Nc1c(C(=O)NCc2ccccc2)nnn1Cc1ccccc1	none
CCOC(=O)CSc1nnc(CSc2nc(C)cc(C)n2)n1Cc1ccco1	MazEF act 74
O=C(COc1ccc(Cl)cc1Cl)NC(=O)N1CCOCC1	Bead autofluor 16969
CCOC(=O)c1c(C)c(C(=O)OCC)n(C)c1C	none
Cc1cccc(NC(=O)C(=O)NCC2CCCN2S(=O)(=O)c2ccccc2)c1 (centres undefined)	none (no result: BoNT A protease, Anthrax LF prot, Bead autofluor, BoNT F protease)
COc1ccccc1Cc1c(-c2ccc(C#N)cc2)nc2ccc(C)cn12	none (no result: MazEF act)
CCC(CC)NCc1ccc(OC)cc1OC	Bead autofluor 22992
COc1ccc2nc(SCC(C)=O)c(C#N)cc2c1	MazEF act 934.1
Cc1cc(C)n(Cc2ccc(C(=O)O)cc2)n1	none
CCOC(=O)CSc1nc2cc(C)ccc2cc1C#N	MazEF act 628.2
CCc1ccccc1NC(=O)CN1CCN(CC(=O)Nc2ccc3c(c2)OC2(CCCCC2)O3)CC1	none
Cc1ccc(N(CC(=O)NCC2CCCO2)S(=O)(=O)c2ccc(Cl)cc2)cc1C (centres undefined)	none
N#Cc1cccc(NC(=O)CNc2cc(S(=O)(=O)N3CCOCC3)ccc2N2CCCC2)c1	none
CCOC(=O)C1CCN(C(=O)CCNC(=O)c2cc(OC)c(OC)c(OC)c2)CC1	Bead autofluor 16426
CCn1c2ccccc2c2cc(NC(=O)CSc3nnc(-c4ccccc4OC)n3N)ccc21	BoNT A protease inconclusive, Bead autofluor 17821
c1ccc(-n2cnc3cc(NCc4cccs4)ccc32)cc1	BoNT A protease inconclusive, Bead autofluor 23254
CCN(CC)c1ccc(C=Nc2ccc(OC)c(S(=O)(=O)N3CCOCC3)c2)c(O)c1	none
COc1ccccc1NC(=O)CSc1nc(N)cc(N)n1	Bead autofluor 21327
